aSyn 5UTR act – Activators working through SNCA 5'UTR binding (MLPCN); alpha-synuclein 5'UTR reporter, activators screen; activity score, % (tested at 7.5 µM), hits read low; actives 7.1% (n = 300,000); in the data active = activity score below about -60%
Of the large screens only hits and unclear results are named; the others gave an inactive call. A selection follows.

CN1CCN(C(=O)c2ccc3c(c2)NC(=O)/C(=C/c2ccccc2)S3)CC1	aSyn 5UTR act -88
CCN(CC)CCCNC1=C(Cl)C(=O)c2ccccc2C1=O	none
CCN(CC)c1ccc(CNc2ccc(Br)cn2)cc1	aSyn 5UTR act -103
CCc1ccc(NC(=O)c2onc(C)c2Cl)cc1	aSyn 5UTR act -181.9
CC(C)(C)c1ccc(C(=O)CS(=O)(=O)c2ccccc2)cc1	aSyn 5UTR act -133
O=C(/C=C/c1ccco1)Nc1nnc(-c2ccco2)s1	aSyn 5UTR act -117
Cc1ccc(C(=O)Nc2ncc([N+](=O)[O-])s2)cc1	none
O=C(Nc1cc(-c2nc3ncccc3o2)ccc1Cl)c1ccc([N+](=O)[O-])o1	aSyn 5UTR act -199.9
COc1ccc(O)c(C(=O)c2cnn(-c3ccc(Cl)cc3)c2)c1	aSyn 5UTR act -75
Cc1c(C(=O)Nc2ccccc2)sc2nc[nH]c(=O)c12	aSyn 5UTR act -72.0
CCCCC(=O)NC(c1cccs1)c1cc(Cl)c2cccnc2c1O (stereo not drawn)	none
Cn1/c(=N/N=C/c2ccc(N3CCOCC3)cc2)sc2ccccc21	aSyn 5UTR act -65
CC(C)C(=O)Nc1ccc(C(=O)c2ccccc2)cc1	aSyn 5UTR act -87.6
COC(=O)Cc1csc(Nc2ccc(Cl)cc2)n1	aSyn 5UTR act -68
COC(=O)CCC(=O)NC(=S)Nc1sc(C)c(C)c1C(N)=O	none
O=C(Nc1ccccc1)Nc1ccc2nnsc2c1	aSyn 5UTR act -145
O=c1c(-c2ccccc2)n[nH]c2ccccc12	aSyn 5UTR act -87
Cc1sc(NC(=S)NC(=O)c2ccco2)c(C(N)=O)c1C	aSyn 5UTR act -92.2
CCc1ccc(C(=O)CSc2ncn[nH]2)cc1	aSyn 5UTR act -115
O=C(N/N=C/c1c(Cl)cccc1Cl)c1n[nH]c2c1CCCC2	aSyn 5UTR act -135
NS(=O)(=O)c1cccc(NC(=O)c2cc3ccccc3o2)c1	aSyn 5UTR act -71
COc1ccc(CCn2c(=N)c(C(=O)NCC3CCCO3)cc3c(=O)n4cccc(C)c4nc32)cc1 (stereo not drawn)	aSyn 5UTR act -116
O=C(O)/C=C/C(=O)c1ccc2c(c1)CCc1ccccc1-2	aSyn 5UTR act -110.8
CCc1ccc(/C=C/C(=O)c2cc(Br)ccc(=O)c2O)cc1	none
CCc1cc(CNC(=O)c2cc(COc3ccc(C)nc3)on2)on1	aSyn 5UTR act -73
O=C(CCCc1ccccc1)c1ccc2c(c1)OCCO2	none
O=C(N/N=C/c1ccc(Cl)c([N+](=O)[O-])c1)c1cnccn1	aSyn 5UTR act -72
Cc1nc(NC(=O)/C=C/c2ccco2)sc1C	aSyn 5UTR act -199
Cc1cc(C(=O)NCCC2=CCCCC2)no1	aSyn 5UTR act -81
COc1ccc(-c2cn3cc(C(F)(F)F)cc(Cl)c3n2)cc1	aSyn 5UTR act -197
O=C(Nc1ccc(S(=O)(=O)N2CCc3ccccc32)cc1)c1ccc2c(c1)OCO2	aSyn 5UTR act -73
CCOC(=O)N/N=C1\CCc2ccccc21	aSyn 5UTR act -102.4
COc1ccc(C(=O)Nc2nnc(SCC(=O)NC3CCCC3)s2)c(OC)c1	none
COc1ccc(OC(=O)NCCc2ccccc2)cc1	aSyn 5UTR act -133.5
CN1CCc2c(sc3c2C(=O)NC(c2cccs2)N3)C1 (stereo not drawn)	aSyn 5UTR act -102.8
Cc1cccc(Nc2ccc([N+](=O)[O-])cn2)c1	aSyn 5UTR act -87
CS(=O)(=O)Nc1ccc(C2=NN(S(C)(=O)=O)C(c3ccc4c(c3)OCO4)C2)cc1 (stereo not drawn)	aSyn 5UTR act -207
CCCCCCCCCCn1c2c(c(=N)c3c1CCC3)CCC2	none
Cc1ccc(C(=O)Nc2ccc([N+](=O)[O-])cn2)o1	aSyn 5UTR act -93
c1ccn2cc(CSc3nnc4ccccn34)nc2c1	aSyn 5UTR act -90.0
Cc1ccc(Nc2ncnc3sc(C)c(C)c23)cc1	aSyn 5UTR act -182
CC1CCC2(CC1)Nc1ccccc1C(=O)N2c1ccccc1 (stereo not drawn)	aSyn 5UTR act -105
Cc1ccc(NC(=O)Nc2cccc([N+](=O)[O-])c2)cc1F	aSyn 5UTR act -87
CSc1ccccc1C(=O)Nc1ccc(C)c(C)c1	aSyn 5UTR act -130
O=C(Cn1cnc2c(oc3nc4c(cc32)CCCC4)c1=O)Nc1cccc(Cl)c1	none
CCCCn1nc(NC(=O)COC)c2cc3cc(OC)ccc3nc21	aSyn 5UTR act -77.6
CCCc1cc(NC(=O)CCl)n(-c2ccccc2)n1	aSyn 5UTR act -79.4
c1ccc2c(c1)CSc1ccccc1N2	none
O=C(Nc1cccc(Cl)c1)OCc1cncs1	aSyn 5UTR act -80
Cn1c(N2CCOCC2)c(/C=N/OC(=O)c2ccc(F)cc2)c2ccccc21	none
O=c1c2[nH]c3cccc(Cl)c3c2ncn1CC1CCCO1 (stereo not drawn)	aSyn 5UTR act -80
COc1cccc(-c2ccc(C#N)c(OC(=O)c3c(Cl)cccc3Cl)n2)c1	aSyn 5UTR act -74
COc1cc(Cl)cc(/C=C/c2ccc3ccccc3n2)c1OC(C)=O	aSyn 5UTR act -126.7
COc1ccc(CNc2cc(C)ccn2)cc1	aSyn 5UTR act -104
O=C(/C=C/c1ccccc1)c1ccc2c(c1)OCCCCO2	aSyn 5UTR act -198
O=C(Nc1cccc(Br)c1)c1cc2ccccc2o1	aSyn 5UTR act -184
Cc1cc(O)c(-c2cc(C(=O)Nc3cccnc3)[nH]n2)cc1C	aSyn 5UTR act -188
O=C(N/N=C/c1ccccc1)c1n[nH]c2c1CCCC2	aSyn 5UTR act -87.5
O=C(Nc1ccc(N2CCOCC2)cc1)c1cnsn1	none
Cc1c(C(=O)O)cnc2cc(-c3ccc(Cl)cc3)nn12	aSyn 5UTR act -71
Cc1ccc(NC(=O)CCNC(=O)c2ccc(Cl)cc2)nc1	aSyn 5UTR act -80
O=C(/C=C/c1c(Cl)cccc1Cl)Nc1ccncc1	aSyn 5UTR act -293
c1ccc2nc3c(nc2c1)c1ccccc1n3CCN1CCOCC1	aSyn 5UTR act -80
COCC(=O)n1nc(-c2ccccc2)nc1NCc1ccc(N(C)C)cc1	aSyn 5UTR act -83
O=C(NNC(=O)c1ccccc1O)c1cccc(Br)c1	aSyn 5UTR act -133
O=C(Nc1ccccc1)O/N=C/c1ccc(F)cc1	aSyn 5UTR act -189
CC1CCC(NC(=O)c2ccc3nc[nH]c3c2)CC1 (stereo not drawn)	aSyn 5UTR act -81
NC(=O)C1CCCN(C(=S)Nc2cccc3ccccc23)C1 (stereo not drawn)	aSyn 5UTR act -90
COc1ccc(/C(N)=C/C(=O)C(C)(C)C)cc1	aSyn 5UTR act -97.8
O=C(c1ccc(Cl)cc1)N1CCCCC(Sc2nnc(-c3ccc4c(c3)OCO4)o2)C1=O (stereo not drawn)	none
Cc1ccc(C(=O)OCC(=O)c2ccccc2)cc1	aSyn 5UTR act -85.2
O=[N+]([O-])c1cccc(/C=N/Nc2cc(N3CCOCC3)ncn2)c1	aSyn 5UTR act -90.0
Cc1ccc(NC(=O)NCc2cccn2C)cc1C	aSyn 5UTR act -124
CCCCN1C(=O)C(=O)N(CC(=O)N2N=C3/C(=C/c4ccco4)CCCC3C2c2ccco2)C1=O (stereo not drawn)	aSyn 5UTR act -86
CCSc1ncnc2c1oc1ccccc12	aSyn 5UTR act -64
Cc1scc(C(=O)N/N=C/c2ccc([N+](=O)[O-])o2)c1C	none
Clc1ccccc1-c1nnc(-c2ccccc2Cl)o1	aSyn 5UTR act -158.3

Screening data: PubChem, Broad Institute
